Results on 31 compounds are retold here after PubChem BioAssay (NCATS).

Molecules are shown by their SMILES. Results filed as inconclusive are left out. A number with no mark means an inactive call. The source made the active and inactive calls. Unless noted, calls follow the shape of the dose curve; as a rule, active = well fitted curve in the direction sought with a large enough effect; inconclusive = small, poorly fitted or top-dose-only effect, or another doubt; inactive = no such curve, though single readings can be large; an effect the other way counts as inactive or inconclusive. Where a SMILES comes first, the peptide text is derived from it. The star is where a group is joined. AFC = O=c1cc(C(F)(F)F)c2ccc(N*)cc2o1

Test [1] addresses Cytochrome P450 3A4 (Homo sapiens) (UniProt P08684). The test can be described thus: Cytochrome P450 family 3 subfamily A member 4 (CYP3A4) small molecule antagonists: luciferase qHTS assay (AID 1645841; active = well fitted curve in the direction sought with a large enough effect in the repeat runs; an effect the other way counts as inactive or inconclusive; also: nearly all actives have a fitted effect of over 45% in size). Put shortly: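 Luminescent CYP3A4 activity readout: compounds plus enzyme-substrate mix 10 min at room temperature, reaction started with NADPH regenerating system for 1 h, stopped with detection reagent, read after 20 min. Ketoconazole served as control.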
(Quantitative high-throughput screening tests each substance at several concentrations.)

In test [2] the target is Cytochrome P450 2C9 (Homo sapiens) (UniProt P11712). The test can be described thus: Cytochrome P450 family 2 subfamily C member 9 (CYP2C9) small molecule antagonists: luciferase biochemical (cell-free) qHTS assay (AID 1645842; active = well fitted curve in the direction sought with a large enough effect in the repeat runs; an effect the other way counts as inactive or inconclusive; also: nearly all actives have a fitted effect of over 55% in size; also: potency is read from the fitted curve at half-maximal effect; as to activity change, negative = inhibition: series mostly up to about 57 µM; % is scaled to controls: 0 for no effect and ±100 for the full control effect). Put shortly: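 P450-Glo CYP2C9 system: proluciferin substrate with enzyme in mix containing 0.4% BSA, 10 min at room temperature, then NADPH regeneration solution added and incubated 1 h at 37C. Detection reagent stopped reaction; luminescence read after 20 min as RLU.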
Chain of Cytochrome P450 2C9 (Homo sapiens) (P11712 whole entry, looked up): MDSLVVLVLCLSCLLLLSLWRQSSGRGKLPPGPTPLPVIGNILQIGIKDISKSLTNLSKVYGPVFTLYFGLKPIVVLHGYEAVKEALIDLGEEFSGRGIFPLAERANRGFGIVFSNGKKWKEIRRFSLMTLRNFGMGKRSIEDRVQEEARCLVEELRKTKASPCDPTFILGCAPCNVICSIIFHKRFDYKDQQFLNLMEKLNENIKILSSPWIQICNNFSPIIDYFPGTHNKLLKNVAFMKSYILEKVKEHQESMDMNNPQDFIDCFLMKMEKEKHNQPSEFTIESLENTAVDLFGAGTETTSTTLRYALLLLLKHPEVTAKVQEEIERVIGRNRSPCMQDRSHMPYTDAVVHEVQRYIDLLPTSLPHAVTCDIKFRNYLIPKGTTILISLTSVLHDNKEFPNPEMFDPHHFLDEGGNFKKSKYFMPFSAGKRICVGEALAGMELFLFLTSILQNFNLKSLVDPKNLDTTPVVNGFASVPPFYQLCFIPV

A short description of test [3]: Primary qHTS for inhibitors of nuclear receptor binding SET domain protein 2 (NSD2) in an isogenic RCH-ACV NSD2 p.E1099K mutant (9B) (AID 1645876). Also: nearly all actives have a fitted effect of over 70% in size. As to activity change, negative = viability loss: % is scaled to controls: 0 for no effect and ±100 for the full control effect.
Test [4] can be described thus: Primary qHTS for inhibitors of nuclear receptor binding SET domain protein 2 (NSD2) in an RCH-ACV wild type WT cells (2C) (AID 1645877). Also: nearly all actives have a fitted effect of over 70% in size. Also: potency is read from the fitted curve at half-maximal effect. As to activity change, negative = cell killing: % is scaled to controls: 0 for no effect and ±100 for the full control effect.
Test [5] concerns the target N-terminal Xaa-Pro-Lys N-methyltransferase 1 (Homo sapiens) (UniProt Q9BV86). The test can be described thus: Confirmatory qHTS for Inhibitors of N-terminal methyltransferase 1 (NTMT1): MTaseGlo Assay (AID 1645874).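 Also: luminescence from SAH made as NTMT1 methylates SPKRIA peptide using SAM; series mostly up to about 100 µM; 0% = DMSO control and -100% = no-enzyme control; nearly all actives have a fitted effect of over 65% in size.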 In short, it runs like this:
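Room-temperature NTMT1 reaction, 30 min, with 100 uM SAM and 1 uM SPKRIA substrate; enzyme 125 nM. Read-out: MTase-Glo luminescence, normalized to no-enzyme and DMSO controls.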

Test [6] concerns the target Cytochrome P450 2D6 (Homo sapiens) (UniProt P10635). As to the kind of experiment: Cytochrome P450 family 2 subfamily D member 6 (CYP2D6) small molecule antagonists: luciferase biochemical (cell-free) qHTS assay (AID 1645840; active = well fitted curve in the direction sought with a large enough effect in the repeat runs; an effect the other way counts as inactive or inconclusive; also: series mostly up to about 57 µM; % is scaled to controls: 0 for no effect and ±100 for the full control effect; nearly all actives have a fitted effect of over 55% in size). Put shortly: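 P450-Glo CYP2D6 system: proluciferin substrate converted by enzyme to luciferin, read by luminescence proportional to activity. Enzyme-substrate mix with compound 10 min at room temperature, then NADPH regeneration 1 h before detection reagent.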

Chain of N-terminal Xaa-Pro-Lys N-methyltransferase 1 (Homo sapiens) (Q9BV86 whole entry, looked up): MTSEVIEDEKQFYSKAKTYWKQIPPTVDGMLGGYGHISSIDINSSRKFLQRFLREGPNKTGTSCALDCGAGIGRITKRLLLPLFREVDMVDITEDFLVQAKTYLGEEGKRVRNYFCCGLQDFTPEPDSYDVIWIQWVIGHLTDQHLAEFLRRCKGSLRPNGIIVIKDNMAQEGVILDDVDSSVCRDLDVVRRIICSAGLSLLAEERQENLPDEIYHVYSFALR
Chain of Cytochrome P450 3A4 (Homo sapiens) (P08684 whole entry, looked up): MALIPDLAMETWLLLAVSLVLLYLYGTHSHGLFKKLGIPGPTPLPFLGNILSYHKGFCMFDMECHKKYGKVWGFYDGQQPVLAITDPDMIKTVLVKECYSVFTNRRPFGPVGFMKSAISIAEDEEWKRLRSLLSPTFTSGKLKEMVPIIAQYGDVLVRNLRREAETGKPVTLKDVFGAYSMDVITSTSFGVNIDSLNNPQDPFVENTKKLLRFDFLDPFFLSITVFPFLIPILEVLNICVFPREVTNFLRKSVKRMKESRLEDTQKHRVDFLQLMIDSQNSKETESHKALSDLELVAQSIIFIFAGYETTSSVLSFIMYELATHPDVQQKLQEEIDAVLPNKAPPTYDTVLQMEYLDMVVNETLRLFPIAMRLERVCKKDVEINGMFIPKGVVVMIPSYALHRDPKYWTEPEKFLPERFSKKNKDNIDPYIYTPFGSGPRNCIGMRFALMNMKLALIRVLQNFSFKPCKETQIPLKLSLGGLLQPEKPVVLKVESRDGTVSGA
Chain of Cytochrome P450 2D6 (Homo sapiens) (P10635 whole entry, looked up): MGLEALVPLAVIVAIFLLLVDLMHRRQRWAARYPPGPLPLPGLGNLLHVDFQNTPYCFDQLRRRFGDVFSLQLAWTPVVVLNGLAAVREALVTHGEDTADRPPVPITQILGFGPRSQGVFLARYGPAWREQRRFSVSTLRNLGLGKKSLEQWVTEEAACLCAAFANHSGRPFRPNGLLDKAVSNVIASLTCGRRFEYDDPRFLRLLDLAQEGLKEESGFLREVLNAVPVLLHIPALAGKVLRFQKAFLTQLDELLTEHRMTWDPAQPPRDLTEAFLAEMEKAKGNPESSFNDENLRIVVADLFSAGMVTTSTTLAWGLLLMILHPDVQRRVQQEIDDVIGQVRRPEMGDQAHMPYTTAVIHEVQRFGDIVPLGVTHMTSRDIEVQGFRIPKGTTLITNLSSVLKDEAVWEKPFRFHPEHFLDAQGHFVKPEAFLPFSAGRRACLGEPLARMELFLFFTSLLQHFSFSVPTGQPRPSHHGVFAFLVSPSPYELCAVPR

In the case of `C#Cc1cnc2[nH]c(=O)n(C(CC)CC)c2n1`, the Potency entry in test [1], in test [3] and in test [4] was “inactive” each time. For the same compound, the Potency in test [2] is 8.49 µM (active).
With `CCCCC(CC)COC(=O)CC(C(=O)OCC(CC)CCCC)S(=O)(=O)O` (configuration not stated), the Potency result in test [2] is “inactive”.
For `CC1=CC(=O)C2C(C)(C)CC(O)CC2(C)C1CO` (configuration not stated), the Potency entry in test [3] is “inactive”.
Regarding `CCOc1nc2cccc(C(=O)OCc3oc(=O)oc3C)c2n1Cc1ccc(-c2ccccc2-c2noc(O)n2)cc1`, the Potency in test [2] is 3.38 µM (active). The Potency entry in test [3] and in test [4] was “inactive” in each case.
`CC(=O)N[C@@H](CC(C)C)C(=O)N[C@@H](CCC(=O)O)C(=O)N[C@@H](CCC(=O)O)C(=O)N[C@@H](CC(=O)O)C(=O)Nc1ccc2c(C(F)(F)F)cc(=O)oc2c1` (Ac-LEED-{AFC}): the Potency result in test [5], in test [3] and in test [4] was “inactive” each time.
In the case of `COc1cccc(-n2nc(C(=O)O)cc2-c2ccc(C3CCCCC3)c(Cl)c2)c1`, the Potency entry in test [2], in test [3] and in test [4] was “inactive” throughout.
`CCN(CC)Cc1cc(Nc2ccnc3cc(Cl)ccc23)ccc1O`: in test [2], the Potency result was “inactive”.
Consider `O=C(c1ccc(F)cc1)C1CCN(CCn2c(=O)nc3n(c2=O)CCCC3)CC1`, for which the Potency result in test [2], in test [3] and in test [4] was “inactive” throughout.
As to `Cc1nn(C)c2c1C(c1ccc(C(F)(F)F)cc1)C(C#N)=C(N)O2` (configuration not stated), the Potency in test [2] is 21.3 µM (active). The Potency entry in test [3] and in test [4] was “inactive” throughout.
In the case of `CCn1cc(C2=NOC(C(=O)Nc3c(C)n(C)n(-c4ccccc4)c3=O)C2)c(C)n1` (configuration not stated), the Potency in test [2] is 1.9 µM (active). The Potency entry in test [3] and in test [4] was “inactive” in each case.
As for `COc1cc(N2CCC(O)CC2)ccc1Nc1cc(Nc2ccccc2S(=O)(=O)C(C)C)c2cc[nH]c2n1`, the Potency in test [2] was 6.61 µM (active). Further, the Potency result in test [3] and in test [4] was “inactive” throughout.
Take `O=C(/C=C/c1c(C(=O)O)[nH]c2cc(Cl)cc(Cl)c12)Nc1ccccc1`: the Potency in test [2] is 21.3 µM (active). Further, the Potency entry in test [3] and in test [4] was “inactive” throughout.
Consider `CCOC(=O)c1ccc(N(C)c2csc(-c3ccccc3)n2)cc1`, for which the Potency in test [2] is 0.674 µM (active). The Potency result in test [3] and in test [4] was “inactive” in each case.
As to `CC(C)(C)NCc1cc(Nc2ccnc3cc(Cl)ccc23)c2c(c1O)CCCC2`, the activity change, negative = inhibition in test [2] is -23.1% [at 11.5 µM]. Also, the activity change, negative = viability loss in test [3] was -8.87% [at 0.588 µM]. Further, the activity change, negative = cell killing in test [4] is -13.7% [at 0.588 µM].
On to `C[C@H](NCc1ccc(OCc2ccccc2F)cc1)C(N)=O`, for which the Potency entry in test [2], in test [3] and in test [4] was “inactive” in each case.
For `O=C(O)c1ccc(CCCc2ccc(OCCc3ccc(F)cc3)cc2)o1`, in test [2], the Potency entry is “inactive”.
Turning to `COc1cc(C/C(=C/NC(C)=O)N(CC(=O)Cc2ccccc2)C(C)=O)cc2c1OCO2`, the Potency result in test [3] is “inactive”.
On to `COC(=O)C1=C(C#N)NC(C)=C(C(=O)OC(C)C)C1c1cccc([N+](=O)[O-])c1` (configuration not stated), for which, in test [2], the Potency is 1.07 µM (active).
On to `O=C(CCCCc1ccc2ccccc2c1)C(F)(F)F`, for which, in test [2], the Potency was 9.52 µM (active). In addition, the Potency entry in test [3] and in test [4] was “inactive” throughout.
`COc1ccccc1-n1c(SCC(=O)Nc2nc3ccc(C)cc3s2)nc2c(c1=O)SCC2`: the Potency entry in test [6], in test [3] and in test [4] was “inactive” in each case.
Turning to `C(#Cc1cccc(CN2CCOCC2)c1)CCN1CCCCC1`, the Potency entry in test [2], in test [3] and in test [4] was “inactive” each time.
Regarding `CC(C)(C)NCC(O)COc1cccc2c1CCCC2=O` (configuration not stated), the Potency result in test [2] was “inactive”. The Potency in test [4] was 4.59 µM (active).
`O=S(=O)(Nc1ccc(C(O)(C(F)(F)F)C(F)(F)F)cc1)c1cccs1`: the Potency in test [2] was 1.9 µM (active).
Same read-out and setting: in the case of `Cc1cccc(-c2[nH]c(CNc3ccccc3F)nc2-c2ccc3ncnn3c2)n1` it was 21.3 µM (active).
Turning to `CC[C@H]1OC(=O)C[C@@H](O)[C@H](C)[C@@H](O[C@@H]2O[C@H](C)[C@@H](O)[C@H](N(C)C)[C@H]2O)[C@@H](CCN2C[C@H](C)C[C@H](C)C2)C[C@@H](C)C(=O)/C=C/C(C)=C/[C@@H]1CO[C@@H]1O[C@H](C)[C@@H](O)[C@@H](OC)[C@H]1OC`, the Potency result in test [2], in test [3] and in test [4] was “inactive” throughout.
Regarding `O=S(=O)(O)c1ccc2c(N=Nc3ccc(S(=O)(=O)O)c4ccccc34)c(O)c(S(=O)(=O)O)cc2c1`, in test [2], the Potency is 12 µM (active).
`O=C(NC[C@H](O)CN1CCc2ccccc2C1)c1cc(NC2COC2)ncn1`: the Potency entry in test [1], in test [2] and in test [3] was “inactive” each time.
Take `CC(C)(C)c1cc(CN2CCN(CC(O)c3ccc(Cl)cc3)CC2)cc(C(C)(C)C)c1O` (configuration not stated): the Potency in test [2] is 8.49 µM (active).
For `COc1ccccc1[C@@H]1C2=C(CC(C)(C)CC2=O)Nc2n[nH]c(C(F)(F)F)c21`, the Potency in test [2] is 8.49 µM (active). Moreover, the Potency result in test [3] and in test [4] was “inactive” throughout.
Consider `O=C(O)C[C@@H](NC(=O)c1cc(-c2ccc(-c3ccncc3)cc2)cs1)c1ccccc1`, for which the Potency in test [2] was 26.8 µM (active). Besides, the Potency result in test [3] and in test [4] was “inactive” throughout.
Regarding `CC(C)(O)c1ccc2c(c1)C(=O)CC1[C@](C)(CO)CCC[C@]21C` (some centres not stated), the Potency result in test [5] and in test [3] was “inactive” each time.
